In PubChem BioAssay (NCI):
The panel holds about 79,000 compounds, 15% with a hit somewhere; the sample as a whole holds those more often. Active and inactive are the calls of the source. Rule as the data show it: active = growth inhibition above about 70%; inactive = the rest.

Assays:
[1] = NCI Yeast Anticancer Drug Screen. Data for the rad50 strain (AID 155);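 also: 0% = growth of vehicle-only cultures of the same strain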; conditions: S. cerevisiae rad50 strain growth inhibition; at 50.0 µM; active compounds read high
In short: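 Relative growth inhibition (compound vs vehicle) was measured in yeast with a defined repair-gene alteration.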

[2] = NCI Yeast Anticancer Drug Screen. Data for the mec2-1 strain (AID 157); conditions: S. cerevisiae mec2-1 strain, at 50.0 µM, active compounds read high
In short: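 Using mec2-1 yeast: add compound, measure growth, express inhibition versus vehicle-treated cultures.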

[3] = NCI Yeast Anticancer Drug Screen. Data for the sgs1 mgt1 strain (AID 161);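 also: 0% = growth of cultures given vehicle only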; conditions: S. cerevisiae sgs1 mgt1 strain, at 50.0 µM, active compounds read high
In short: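 Growth of a repair-deficient yeast mutant was monitored after compound treatment and expressed as inhibition relative to vehicle-treated cultures.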

[4] = NCI Yeast Anticancer Drug Screen. Data for the cln2 rad14 strain (AID 165);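 also: 0% = growth equal to vehicle treated cultures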; conditions: S. cerevisiae cln2 rad14 strain, at 50.0 µM, active compounds read high
In short: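 Yeast strain cln2 rad14, bearing defects in cell cycle control and DNA repair, serves as the test system; values reflect growth inhibition compared with vehicle.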

[5] = NCI Yeast Anticancer Drug Screen. Data for the bub3 strain (AID 167); conditions: S. cerevisiae bub3 mutant strain, at 50.0 µM, active compounds read high
In short: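 Screening used yeast with an engineered genetic alteration affecting cell cycle control. Compound-exposed cultures were compared with vehicle cultures, and reduced growth was taken as inhibition.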

[6] = NCI Yeast Anticancer Drug Screen. Data for the mlh1 rad18 strain (AID 175); conditions: S. cerevisiae mlh1 rad18 strain growth inhibition; at 50.0 µM; active compounds read high
In short: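 Steps: expose repair-defective yeast to compound; measure growth; express inhibition against vehicle-treated controls.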

Measured: growth inhibition

O=Cc1ccc(OCCCOc2ccc([N+](=O)[O-])cc2)cc1
inactive: [1] -5.1% | [2] 1.6% | [3] 11.3% | [4] -12.1% | [5] 33.1% | [6] 42%

N#CC1C(=O)NC(=S)NC1c1ccc(Cl)c(Cl)c1 (stereo not given)
inactive: [1] -3.15% | [2] -16.9% | [3] -25.9% | [4] -19.6% | [5] -13.8% | [6] -5.25%

CC(=O)OC1C=CC(OC(C)=O)C2C1[C@H]1C3C=CC=CC3[C@@H]2S1=O (stereo not given in full)
inactive: [1] -36.8% | [2] -35.8% | [3] -17.2% | [4] -6.5% | [5] 6.25% | [6] -27.1%

O=[N+]([O-])c1cccc(/C=C/c2cc(N(CCO)CCO)c3ccccc3n2)c1
inactive: [1] 48.1% | [2] 12.8% | [3] 11.1% | [4] 3.5% | [5] -6.6% | [6] 22.2%

Nc1c(S(=O)(=O)O)cc(S(=O)(=O)O)c2ccc(N=Nc3ccccc3)c(O)c12
inactive: [1] 7.15% | [2] 0.9% | [3] -10.8% | [4] -3.05% | [5] -8.7% | [6] -15.7%

CC1(C)OC2C(=O)C3COC(O3)C2O1 (stereo not given)
inactive: [1] -10.7% | [2] -0.25% | [3] -25.1% | [4] -36% | [5] 0% | [6] 5.8%

COc1cc2c(cc1OC)C(Cl)C(c1ccc(Cl)c(Cl)c1)=C2Cl (stereo not given)
inactive: [1] -0.65% | [2] 14.2% | [3] -4.6% | [4] -0.25% | [5] -4.15% | [6] -5.05%

Clc1ccc(CSCSCc2ccc(Cl)cc2)cc1
inactive: [1] 5.95% | [2] -15.3% | [3] 10.8% | [4] -40.9% | [5] 19.6% | [6] 4.3%

FC(F)(F)c1cc(C2SCc3nc4ccccc4n32)cc(C(F)(F)F)c1 (stereo not given)
inactive: [1] -5.25% | [2] -23% | [3] -7.9% | [4] 6.95% | [5] -4.35% | [6] -17.4%

CC(=O)c1cc(C)oc1C
inactive: [1] -5.1% | [2] -8.25% | [3] -12.8% | [4] -32.1% | [5] 2.8% | [6] 12.9%

Cc1cc([N+](C)(C)C)c(C(C)C)cc1O
inactive: [1] -0.45% | [2] 5.7% | [3] 6.25% | [4] 9.55% | [5] 11% | [6] 0.25%

CC(C)=C(OC(=O)c1ccccc1)C(C)(CC(C)(C)C)C(C)(C)C (stereo not given)
inactive: [1] 13.1% | [2] -55.3% | [3] -10.3% | [4] -100% | [5] -26.5% | [6] 19.4%

Cc1cccc(C)c1N1C(=O)C2c3[nH]c4ccccc4c3C3CCC(C(C)(C)C)CC3C2C1=O (stereo not given)
inactive: [1] 37.7% | [2] 11.4% | [3] 28.2% | [4] 1.8% | [5] 3.4% | [6] 18.1%

Cc1c2ccccc2nc(CSCC(O)CO)[n+]1[O-] (stereo not given)
inactive: [1] -8.4% | [2] 10.7% | [3] 12.3% | [4] -55.6% | [5] 14.4% | [6] 6.85%

Cc1c([N+](=O)[O-])cc2c(c1[N+](=O)[O-])C(=O)c1ccccc1-2
inactive: [1] -2.1% | [2] 4.35% | [3] 8.5% | [4] -14.9% | [5] -6.05% | [6] 7.9%

N#CC(c1ccc(Cl)cc1)c1cccc(C(C#N)c2ccc(Cl)cc2)n1 (stereo not given)
inactive: [1] 28.9% | [2] 13.6% | [3] 38% | [4] 32.1% | [5] 38.4% | [6] 25.3%

C(#CC[P+](c1ccccc1)(c1ccccc1)c1ccccc1)C[P+](c1ccccc1)(c1ccccc1)c1ccccc1
inactive: [1] -24.1% | [2] -16.4% | [3] 0.2% | [4] 3.55% | [5] -5.4% | [6] -10.4%

O=C(Nc1ccc(S(=O)(=O)NC2CCCCC2)cc1)OC1CCCCCC1
inactive: [1] 2.6% | [2] -1.25% | [3] 7.75% | [4] 4.35% | [5] -1.95% | [6] -0.85%

NNC(=O)C(CSC(c1ccccc1)(c1ccccc1)c1ccccc1)NC(=O)OCc1ccccc1 (stereo not given)
active: [1] 87.1% | [2] 86% | [3] 94.8% | [4] 83.6% | [5] 89% | [6] 95.2%

COc1cc2c(cc1O)[C@@H]1Cc3c(cc(OC)c(OC)c3Oc3cc4c(cc3OC)CCN(C)[C@@H]4Cc3ccc(O)cc3)[C@H](C2)N1C
inactive: [1] 14.9% | [2] 8.75% | [3] 0.15% | [4] 12.1% | [5] -10.4% | [6] -56%
